Measurements from PubChem BioAssay AID1159580 (chemical genetic matrix, 2015).
In all, about 5,500 compounds went through this assay and about 2,000 (36%) were called active. Not shown: some 18% with an inconclusive outcome. Rule as the data show it: active = normalized growth mostly below about 0.91 (no sharp cut-off); inconclusive = no clear call, values can overlap the other calls; inactive = mostly above about 0.92. Some of the results follow.

Assay: chemical genetic growth profiling, strain panel (AID 1159580);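 also: tested at 20 µM; growth read once vehicle control cultures reached saturation at 30 °C; 1 = growth at the plate median or of vehicle wells; lower values mean less growth of the strain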
Conditions: growth OD

Measured: normalized growth

CC1(C)C(=O)C=C[C@@]2(C)C1CC(=O)[C@@]1(C)C3=CC(=O)O[C@@H](c4ccoc4)[C@]3(C)CCC12 (some centres undefined)
inactive: S. cerevisiae deletion strains, locus YBR021W, strain FUR4, active compounds read low 0.994 | S. cerevisiae deletion strains, locus YBR229C, strain ROT2, active compounds read low 1 | S. cerevisiae deletion strains, locus YCL029C, strain bik1, active compounds read low 0.994 | S. cerevisiae deletion strains, locus YDL035C, strain GPR1, active compounds read low 1.02 | S. cerevisiae deletion strains, locus YDL074C, strain BRE1, active compounds read low 1 | S. cerevisiae deletion strains, locus YDL101C, strain DUN1, active compounds read low 0.997 | S. cerevisiae deletion strains, locus YDL185W, strain tfp1, active compounds read low 1 | S. cerevisiae deletion strains, locus YDL192W, strain arf1, active compounds read low 0.987 | S. cerevisiae deletion strains, locus YDR101C, strain arx1, active compounds read low 0.988 | S. cerevisiae deletion strains, locus YDR162C, strain NBP2, active compounds read low 1.01 | S. cerevisiae deletion strains, locus YDR318W, strain mcm21, active compounds read low 0.993 | S. cerevisiae deletion strains, locus YDR388W, active compounds read low 0.996 | S. cerevisiae deletion strains, locus YDR502C, strain sam2, active compounds read low 0.983 | S. cerevisiae deletion strains, locus YER110C, active compounds read low 0.989 | S. cerevisiae deletion strains, locus YER155C, strain BEM2, active compounds read low 1.01 | S. cerevisiae deletion strains, locus YER167W, strain BCK2, active compounds read low 1 | S. cerevisiae deletion strains, locus YGL078C, strain dbp3, active compounds read low 0.999 | S. cerevisiae deletion strains, locus YGL086W, strain mad1, active compounds read low 1.01 | S. cerevisiae deletion strains, locus YGL248W, strain PDE1, active compounds read low 0.997 | S. cerevisiae deletion strains, locus YGR078C, strain PAC10, active compounds read low 0.997 | S. cerevisiae deletion strains, locus YGR135W, strain pre9, active compounds read low 0.993 | S. cerevisiae deletion strains, locus YGR229C, strain SMI1, active compounds read low 1.01 | S. cerevisiae deletion strains, locus YGR252W, strain gcn5, active compounds read low 0.939 | S. cerevisiae deletion strains, locus YHR079C, strain IRE1 (second series), active compounds read low 0.988 | S. cerevisiae deletion strains, locus YHR094C, strain hxt1, active compounds read low 0.991 | S. cerevisiae deletion strains, locus YHR129C, strain ARP1, active compounds read low 0.998 | S. cerevisiae deletion strains, locus YHR200W, strain rpn10, active compounds read low 0.99 | S. cerevisiae deletion strains, locus YIL066C, strain RNR3, active compounds read low 1.01 | S. cerevisiae deletion strains, locus YIL073C, strain SPO22, active compounds read low 1.04 | S. cerevisiae deletion strains, locus YIL125W, strain kgd1, active compounds read low 0.991 | S. cerevisiae deletion strains, locus YIR030C, strain dcg1, active compounds read low 0.996 | S. cerevisiae deletion strains, locus YJL095W, strain BCK1, active compounds read low 0.988 | S. cerevisiae deletion strains, locus YJL134W, strain LCB3, active compounds read low 1.01 | S. cerevisiae deletion strains, locus YJL168C, strain set2, active compounds read low 0.998 | S. cerevisiae deletion strains, locus YJL187C, strain SWE1 (second series), active compounds read low 0.996 | S. cerevisiae deletion strains, locus YJR043C, strain POL32, active compounds read low 1.01 | S. cerevisiae deletion strains, locus YKL009W, strain mrt4, active compounds read low 1.01 | S. cerevisiae deletion strains, locus YKL068W, active compounds read low 1 | S. cerevisiae deletion strains, locus YKL085W, strain MDH1 (second series), active compounds read low 0.998 | S. cerevisiae deletion strains, locus YKL085W, strain MDH1, active compounds read low 0.998 | S. cerevisiae deletion strains, locus YKR001C, strain vps1, active compounds read low 0.98 | S. cerevisiae deletion strains, locus YLR039C, strain RIC1, active compounds read low 1.02 | S. cerevisiae deletion strains, locus YLR058C, strain SHM2, active compounds read low 1 | S. cerevisiae deletion strains, locus YLR102C, strain apc9, active compounds read low 0.994 | S. cerevisiae deletion strains, locus YLR262C, strain YPT6, active compounds read low 1.04 | S. cerevisiae deletion strains, locus YLR268W, strain sec22, active compounds read low 1 | S. cerevisiae deletion strains, locus YLR330W, strain CHS5, active compounds read low 1 | S. cerevisiae deletion strains, locus YLR371W, strain rom2, active compounds read low 0.988 | S. cerevisiae deletion strains, locus YLR418C, strain cdc73, active compounds read low 0.985 | S. cerevisiae deletion strains, locus YML016C, strain PPZ1, active compounds read low 1 | S. cerevisiae deletion strains, locus YML032C, strain rad52, active compounds read low 0.998 | S. cerevisiae deletion strains, locus YML124C, strain tub3, active compounds read low 0.996 | S. cerevisiae deletion strains, locus YMR078C, strain ctf18, active compounds read low 1.01 | S. cerevisiae deletion strains, locus YMR223W, strain ubp8, active compounds read low 0.983 | S. cerevisiae deletion strains, locus YMR263W, strain SAP30, active compounds read low 0.998 | S. cerevisiae deletion strains, locus YMR307W, strain GAS1, active compounds read low 0.98 | S. cerevisiae deletion strains, locus YNL067W, strain RPL9B, active compounds read low 0.996 | S. cerevisiae deletion strains, locus YNL128W, strain TEP1, active compounds read low 1.02 | S. cerevisiae deletion strains, locus YNL233W, strain BNI4, active compounds read low 1.02 | S. cerevisiae deletion strains, locus YNL250W, strain rad50, active compounds read low 1 | S. cerevisiae deletion strains, locus YNL271C, strain bni1, active compounds read low 1 | S. cerevisiae deletion strains, locus YNL298W, strain CLA4, active compounds read low 0.987 | S. cerevisiae deletion strains, locus YNL307C, strain MCK1, active compounds read low 0.994 | S. cerevisiae deletion strains, locus YNR052C, strain pop2, active compounds read low 0.979 | S. cerevisiae deletion strains, locus YOL012C, strain htz1 1.33 | S. cerevisiae deletion strains, locus YOL147C, strain pex11, active compounds read low 0.992 | S. cerevisiae deletion strains, locus YOR061W, strain CKA2, active compounds read low 1.01 | S. cerevisiae deletion strains, locus YOR069W, strain VPS5, active compounds read low 0.999 | S. cerevisiae deletion strains, locus YOR136W, strain idh2, active compounds read low 1.01 | S. cerevisiae deletion strains, locus YOR144C, strain elg1, active compounds read low 0.99 | S. cerevisiae deletion strains, locus YOR184W, strain ser1, active compounds read low 1.01 | S. cerevisiae deletion strains, locus YOR316C, strain cot1, active compounds read low 0.992 | S. cerevisiae deletion strains, locus YPL241C, strain CIN2, active compounds read low 1.01 | S. cerevisiae deletion strains, locus YPR119W, strain clb2, active compounds read low 0.998 | S. cerevisiae deletion strains, locus YPR141C, strain kar3, active compounds read low 1 | S. cerevisiae deletion strains, locus YPR163C, strain tif3, active compounds read low 1 | S. cerevisiae deletion strains, locus YPR167C, strain met16, active compounds read low 1 | S. cerevisiae deletion strains, strain wtn01, active compounds read low 0.992 | S. cerevisiae strains, strain wild type, active compounds read low 1.01
